A selection: hits, their analogues and other compounds. The true share with any hit is near 3%.
PPC-1+TRAIL kill = compounds killing PPC-1 cancer cells with TRAIL present (potentiator screen, no TRAIL-free arm); PPC-1 cells + TRAIL, ATPLite viability luminescence; cell killing (% activity), % at 4 µM or 5 µM; 0.41% of 220,000 active;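 active = cell killing above 50% in the first pass at 4 µM, then a duplicate retest at 5 µM averaging 50% or more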;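 note: plate controls were cells with TRAIL plus DMSO for no effect and medium-only wells lacking cells for full effect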
SENP7 block = inhibitors of human SENP7 protease | Q9BQF6 | recombinant SENP7, Z-RLRGG-aminoluciferin luminescence, 40 min | inhibition, % at 5 µM | AID 434973 | 1.5% of 330,000 active;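 active = inhibition above about 50% at the single test dose, limit read from the data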;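 note: plate controls were DMSO with enzyme for no effect and no enzyme buffer wells for full effect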
SENP6 inh = blocks the human protease SENP6 | 1.8% of 330,000 active | Q9GZR1 | inhibition, % at 10 µM | Recombinant SENP6 catalytic domain, aminoluciferin luminescence;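 active = inhibition above about 50% at the single tested dose, limit read from the data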;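 note: plate controls were DMSO wells with enzyme for no effect and DMSO wells lacking enzyme for full effect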
SENP8 block-1 = inhibitors of human SENP8 protease | Q96LD8 | recombinant SENP8, Nedd8 substrate fluorescence | inhibition, % at 20 µM | 0.64% of 360,000 active | AID 602440; in the data active = inhibition mostly above about 40%, no sharp cut-off; inactive = mostly below about 27%
Target sequence (Q96LD8 whole entry, looked up): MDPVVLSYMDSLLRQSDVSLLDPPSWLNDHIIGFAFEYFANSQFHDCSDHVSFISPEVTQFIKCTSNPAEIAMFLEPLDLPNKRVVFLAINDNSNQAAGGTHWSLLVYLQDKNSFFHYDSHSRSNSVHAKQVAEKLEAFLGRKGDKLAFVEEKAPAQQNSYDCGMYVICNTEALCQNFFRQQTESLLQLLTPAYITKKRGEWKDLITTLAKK
SENP8 block-2 = SENP8 protease inhibition; Q96LD8; purified SENP8, Z-RLRGG-aminoluciferin cleavage, luminescence; inhibition, % at 10 µM; 1.2% of 330,000 active; AID 2540; in the data active = inhibition above about 50%
C8 TRAIL sens = caspase-8 TRAIL sensitization | NB7+C8 cells + TRAIL, ATPlite viability luminescence | inhibition (viability loss, TRAIL sensitization), % at 10 µM | 1% of 360,000 active;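 active = compounds causing at least 50% loss of cell viability in the single-dose screen, relative to plate controls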
PPC-1 tox = kills PPC-1 cells. shares compounds with PPC-1+TRAIL kill. PPC-1 viability, ATPlite luminescence, overnight. cytotoxicity, % at 5 µM. 50% of 1,200 active. AID 1447;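 active = reconfirmed compounds whose average cytotoxicity reaches 50% or more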;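 note: 0% = DMSO-treated cells and 100% = wells holding medium but no cells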
SENP8 conf = human SENP8 inhibition, confirmed; shares compounds with SENP7 block; Recombinant SENP8, Z-RLRGG-aminoluciferin luminescence, 60 min; 40% of 6,200 active; inhibition, % at 12.5 µM;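 active = mean inhibition across replicates above about 50%, limit read from the data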
SENP6 conf = human SENP6 inhibition, confirmed; shares compounds with SENP7 block; recombinant SENP6, Z-RLRGG-aminoluciferin luminescence; inhibition, % at 12.5 µM; 58% of 6,200 active; AID 488915
SENP7 conf = human SENP7 inhibition, confirmed | 69% of 6,200 active | recombinant SENP7, Z-RLRGG-aminoluciferin luminescence, 40 min | shares compounds with SENP7 block | AID 488917 | inhibition, % at 12.5 µM
Casp3 SENP sel = caspase-3 inhibition (SENP selectivity assay); inhibition, % at 12.5 µM; purified caspase-3, Z-DEVD-aminoluciferin luminescence, 60 min; 60% of 6,200 active; shares compounds with SENP7 block;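 active = mean inhibition above about 50%, limit read from the data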;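 note: plate controls were enzyme with DMSO for no effect and wells without caspase-3 for full effect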
Target sequence (P42574 28-227 limits assumed): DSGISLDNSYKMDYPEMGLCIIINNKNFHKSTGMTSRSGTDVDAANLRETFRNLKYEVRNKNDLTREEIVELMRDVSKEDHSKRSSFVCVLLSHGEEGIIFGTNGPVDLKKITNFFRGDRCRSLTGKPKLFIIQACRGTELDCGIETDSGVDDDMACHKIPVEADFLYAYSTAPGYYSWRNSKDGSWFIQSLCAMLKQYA
SENP luc ctr = counter-screen for SENP inhibitors: luminescence interference | Pre-incubated SENP8/Z-RLRGG-aminoluciferin, luciferase luminescence interference | AID 488919 | shares compounds with SENP7 block | inhibition, % at 12.5 µM | 39% of 6,200 active;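 active = mean inhibition above about 50% when retested at one dose, limit read from the data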;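 note: plate controls were DMSO wells with completed reaction for no effect and substrate without enzyme for full effect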
Starred values were filed as active, the others as inactive; x = no result shown.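 Rule for the calls, unless noted: active = mean inhibition above about 50% in the one-dose retest (limit read from the data); inactive = the rest.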

SMILES	PPC-1+TRAIL kill	SENP7 block	SENP6 inh	SENP8 block-1	SENP8 block-2	C8 TRAIL sens	PPC-1 tox	SENP8 conf	SENP6 conf	SENP7 conf	Casp3 SENP sel	SENP luc ctr
N#Cc1ccc(C#Cc2ccc3oc4ccccc4c(=O)c3c2)cc1	x	-2	-18	-247	-4	2	x	x	x	x	x	x
O=C(Nc1ccccn1)c1cc2ccccc2o1	81*	98*	97*	8	95*	83*	80*	52*	98*	101*	97*	96*
O=c1oc(/C=C/c2ccccc2)nc2sc3c(c12)CCC3	8	5	65*	22	21	8	-1	-20	-20	-4	17	-5
Cc1cc(OCC(=O)OCC(=O)N2CCCc3ccccc32)ccc1Cl	x	x	x	14	x	-3	x	x	x	x	x	x
COCCn1c(C)cc(C2=NNC(=NC3CC3)SC2)c1C	89*	7	75*	5	82*	78*	88*	95*	96*	101*	98*	68*
CCOc1ccc2nc(NC(=O)C3CCCO3)sc2c1 (centres undefined)	x	9	-27	6	-13	7	x	x	x	x	x	x
O=C(C1Cc2ccccc2CN1S(=O)(=O)c1ccc(F)cc1)N1CCCCC1 (centres undefined)	15	1	-3	10	3	-4	2	x	x	x	x	x
CC(=O)C1=C(C)NC(SCC(N)=O)=C(C#N)C1c1cccs1 (centres undefined)	18	-2	-19	-25	0	-6	11	x	x	x	x	x
Cc1ccccc1-c1cc2c(nn1)-c1ccccc1C2=O	38	98*	100*	105*	96*	55*	46	83*	99*	102*	98*	56*
CCCCN(C)CCNC(=O)CN1C(=O)CSc2ccc(S(=O)(=O)N3CCCC3)cc21	x	14	-5	15	-5	-11	x	x	x	x	x	x
Cn1c(/C=C/c2ccccc2)nc2ccccc21	80*	99*	99*	-409	97*	83*	82*	99*	100*	103*	99*	98*
Cc1cccc(Cl)c1NC(=O)NCCCN1CCCCC1C (centres undefined)	x	x	x	6	x	-1	x	x	x	x	x	x
Cc1ncc(CO)c(/C=N/N=C/c2ccccc2O)c1O	14	25	60*	-35	32	7	x	7	7	9	9	5
Cc1ccc(-c2nc3n(n2)Cc2ccccc2-3)cc1	75*	99*	97*	14	96*	86*	74*	80*	91*	103*	98*	68*
O=[N+]([O-])c1cccnc1NCCc1ccccc1	20	88*	95*	10	81*	0	x	41	69*	88*	72*	17
CCCCNC(=O)C1(C)CCCCN1C(=O)c1ccno1 (centres undefined)	x	x	x	16	x	7	x	x	x	x	x	x
COc1ccc2nc(Nc3ccccc3OC)sc2c1	61*	98*	92*	16	92*	69*	57*	96*	96*	101*	91*	87*
COc1cccc(/C=N/NC(=S)Nc2cccc(C(=O)O)c2)c1O	37	98*	97*	-203	95*	87*	35	98*	99*	102*	97*	84*
CCOc1ccc(C(=O)Nc2cc(C)on2)cc1	47	54*	47	10	13	64*	50*	-24	17	57*	74*	-6
COC(=O)CC1(c2ccccc2)C(=O)c2ccccc2C1=O	16	15	8	15	4	3	x	x	x	x	x	x
Cc1ccc(C(=O)Nc2ccc(OCc3ccccc3)cc2)cc1[N+](=O)[O-]	10	-9	-8	17	-6	2	x	x	x	x	x	x
CCOc1ccc(C(=O)Nc2ccccc2C(=O)O)cc1	62*	16	61*	8	31	75*	62*	77*	72*	94*	85*	78*
O=C(/C=C/c1ccco1)Nc1ccc(N2CCCC2)cc1	31	68*	63*	28	43	-3	x	39	32	57*	21	27
N#Cc1ccccc1NC(=O)c1ccc2c(c1)OCCO2	x	-6	25	0	-3	19	x	x	x	x	x	x
Cc1csc(NC(=O)c2cc3c(s2)CCC3)n1	51*	87*	90*	-78	82*	84*	47	89*	88*	99*	89*	91*
SMILES	PPC-1+TRAIL kill	SENP7 block	SENP6 inh	SENP8 block-1	SENP8 block-2	C8 TRAIL sens	PPC-1 tox	SENP8 conf	SENP6 conf	SENP7 conf	Casp3 SENP sel	SENP luc ctr
C=C(C)CSc1nc2ncccc2[nH]1	0	5	-13	10	4	-8	x	x	x	x	x	x
CCOc1ccc2oc(C(=O)Nc3ccc(C)cn3)c(C)c2c1	x	x	x	-115	x	24	x	x	x	x	x	x
O=C(NNC(=S)Nc1ccc(F)cc1F)c1ccco1	x	18	5	-4	3	-11	x	x	x	x	x	x
CN(C)c1ccc(/C=N/NC(=O)c2ccc3c(c2)OCO3)cc1	x	48	41	-294	32	20	x	x	x	x	x	x
Nc1cc(N)nc(SCC(=O)NC2CCCCCCC2)n1	x	1	-9	1	0	-15	x	x	x	x	x	x
COc1nc(Nc2ccc(OC)c(Cl)c2)nc(OC)n1	0	-1	-16	20	-10	-12	x	x	x	x	x	x
CCC(=O)Nc1cc2nn(-c3ccc(C)cc3)nc2cc1C	59*	51*	-14	-404	4	65*	55*	11	7	11	8	-2
O=C(Cn1c(=O)n(Cc2ccccc2)c(=O)c2cc(Cl)ccc21)NCC1CCCO1 (centres undefined)	x	-9	-7	-2	-10	-4	x	x	x	x	x	x
O=C(Nc1ccc(-c2nc3cccnc3s2)cc1)C1CCCO1 (centres undefined)	62*	94*	93*	-384	90*	-5	64*	95*	95*	101*	97*	79*
Cc1nn(Cc2ccc(Cl)cc2)c(C)c1NC(=O)Cn1nc([N+](=O)[O-])c(Cl)c1C	30	-5	-3	17	-5	0	x	x	x	x	x	x

Screens as filed in PubChem BioAssay.
